An excerpt weighted towards active compounds, which were near 2.5% of everything screened.
Cruzain inh Det = cruzain (T. cruzi) inhibition with detergent | purified cruzain, Z-FR-AMC fluorescence, 0.01% Triton | Potency, µM, for the others: max response, negative = inhibition, actives largely listed as inhibitors | hit rate 0.43% among 200,000 | AID 1478;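 note: plate controls were neutral wells for no effect and buffer without enzyme for full effect; nearly all actives have a fitted effect of over 40% in size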
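Detergent-containing run (0.01% Triton X-100) in acetate buffer pH 5.5 with 5 mM DTT: enzyme at 1.5 nM final, 15 min compound preincubation at room temperature, then 2 uM Z-FR-AMC substrate. Activity taken as 60 s fluorescence increase at 360/450 nm.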
Cruzain inh noDet = blocks cruzain activity in detergent-free assay; P25779; purified cruzain, Z-FR-AMC fluorescence, no detergent; Potency, µM, inactives show max response, negative = inhibition, usual class: inhibitors; hit rate 2.3% among 200,000;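 note: plate controls were enzyme without inhibitor for no effect and buffer without enzyme for full effect; nearly all actives have a fitted effect of over 40% in size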
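Purified cruzain at 1.5 nM, pre-incubated 15 min with compound at room temperature in 100 mM sodium acetate pH 5.5, 5 mM DTT, 0.00005% Triton X-100. Reaction started with 2 uM Z-FR-AMC; AMC fluorescence increase over 60 s gives rate.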
Papain counter = papain (Carica papaya) inhibition counter-screen; Potency, µM, for inactives: max response, negative = inhibition, most hits filed as inhibitors; hit rate 41% among 410; shares compounds with Cruzain inh Det; purified papain, Z-FR-AMC fluorescence cleavage; AID 2161;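 note: 0% = no-compound wells and -100% = no-enzyme wells; nearly all actives have a fitted effect of over 35% in size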
Target sequence (P00784 whole entry, looked up): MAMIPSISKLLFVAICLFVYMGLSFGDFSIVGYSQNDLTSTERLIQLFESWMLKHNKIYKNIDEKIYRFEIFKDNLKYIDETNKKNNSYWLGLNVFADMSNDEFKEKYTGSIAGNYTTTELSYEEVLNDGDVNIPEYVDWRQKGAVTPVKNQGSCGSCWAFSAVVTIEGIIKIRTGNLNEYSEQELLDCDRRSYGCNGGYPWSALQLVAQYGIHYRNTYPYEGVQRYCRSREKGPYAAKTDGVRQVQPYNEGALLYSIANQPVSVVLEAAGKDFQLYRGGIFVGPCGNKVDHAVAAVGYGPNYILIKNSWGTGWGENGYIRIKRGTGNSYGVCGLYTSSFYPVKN
* marks the source's active call; other numbers are inactive results. Calls come from the whole dose curve; as a rule, active = well fitted curve in the direction sought with a large enough effect; inconclusive = small, poorly fitted or top-dose-only effect, or another doubt; inactive = no such curve, though single readings can be large; an effect the other way counts as inactive or inconclusive. Potency is the fitted concentration of half-maximal effect.

What do the screens show for `O=S(=O)(c1cccc(-c2nnc(SCc3ccc(Cl)cc3)o2)c1)N1CCCCC1`?
Cruzain inh Det: -1%; Cruzain inh noDet: -23%

What do the screens show for `Cc1ccc(-n2nnnc2SCC(=O)c2cc(C)n(CC3CCCO3)c2C)cc1` (stereo unspecified)?
Cruzain inh Det: -1%; Cruzain inh noDet: 12%

What do the screens show for `Cc1ccc2c(c1)N(C(=O)N1CCC(C(=O)NCc3ccccc3C)CC1)CC(C)O2` (stereo unspecified)?
Cruzain inh Det: -2%; Cruzain inh noDet: 0%

How did Cc1cccc(C)c1OCC(=O)N=Nc1c(O)[nH]c2ccc(Br)cc12 do in these assays?
Cruzain inh Det: 2%; Cruzain inh noDet: -23%

Results for CC(C)C(NC(=O)OCc1ccccc1)C(=O)O (stereo unspecified) ?
Cruzain inh Det: 7%; Cruzain inh noDet: -2%

What do the screens show for `c1ccc2c(c1)nnn2CN1CCOCC1`?
Cruzain inh Det: -1%; Cruzain inh noDet: 8%

What do the screens show for `Cc1ccc(Cl)cc1Nc1nc(-c2sc(NC(=O)c3cccc(Cl)c3)nc2C)cs1`?
Cruzain inh Det: 11%; Cruzain inh noDet: 4µM*

Results for Cc1cc(C)c(NC(=O)C2CCN(c3nnc(C)c4c(C)n(-c5ccccc5)nc34)CC2)c(C)c1 ?
Cruzain inh Det: -18%; Cruzain inh noDet: 19%

How did O=C(COC(=O)CNC(=O)C1CCCCC1)Nc1ccc2ccccc2c1 do in these assays?
Cruzain inh Det: 4.5µM*; Cruzain inh noDet: 7.9µM*; Papain counter: -14%

How did Cc1ccc(OCCCn2c(CCNC(=O)C3CCCCC3)nc3ccccc32)cc1 do in these assays?
Papain counter: 25µM*

How did CC(=O)Nc1nonc1-c1nnc(SCC(=O)N(C)c2ccccc2)n1C do in these assays?
Cruzain inh Det: -1%; Cruzain inh noDet: 3%

Results for COc1ccc(-c2cc(C(=O)Oc3cccc(C)c3)c3cc(C)ccc3n2)cc1 ?
Cruzain inh Det: -3%; Cruzain inh noDet: 1%

How did Cc1nn(-c2ccc(N3CCCCC3)nn2)c(C)c1CCC(=O)NCc1ccc(OC(C)C)cc1 do in these assays?
Cruzain inh Det: -1%; Cruzain inh noDet: 27%

What do the screens show for `COc1nc(C#N)nc(N(C)C)n1`?
Cruzain inh Det: 10µM*; Cruzain inh noDet: 13µM*; Papain counter: 16µM*

What do the screens show for `Cc1nn(Cc2ccccc2Cl)c2sc(C(=O)NC(C)(C)C)cc12`?
Cruzain inh Det: -6%; Cruzain inh noDet: 16%

How did COCC(=O)Nc1nnc(Cc2ccc(OC)cc2)s1 do in these assays?
Cruzain inh Det: 2%; Cruzain inh noDet: -3%

How did COc1cc(CN(C(=O)COc2ccccc2)c2ccccn2)cc(OC)c1OC do in these assays?
Cruzain inh Det: 5%; Cruzain inh noDet: 6%

How did COc1ccc(-c2nn(-c3ccccc3)cc2/C=N/NC(=O)c2ccc3c(c2)OCO3)cc1 do in these assays?
Cruzain inh Det: -4%; Cruzain inh noDet: inconclusive

How did O=C(NCCCN1CCN(c2cccc(Cl)c2)CC1)c1cnn(-c2ccc(F)cc2)c1-n1cccc1 do in these assays?
Cruzain inh Det: -3%; Cruzain inh noDet: 2%

Results for CCOc1cc(Cn2c(-c3ccc(O)c(OCC)c3)nc3ccccc32)ccc1O ?
Cruzain inh Det: -2%; Cruzain inh noDet: 1%

Results for N#Cc1ccc(-c2csc(NNC(=O)c3ccccc3)n2)cc1 ?
Cruzain inh Det: 1%; Cruzain inh noDet: inconclusive

How did N#Cc1nc(N2CCCCC2)nc(N2CCCCC2)n1 do in these assays?
Papain counter: 2.2µM*

Results for CCOc1ccccc1-n1nnnc1SCC(=O)Nc1cc(C)on1 ?
Cruzain inh Det: 3%; Cruzain inh noDet: 1%

Results for COc1ccccc1-c1nn2c(-c3cc(C)[nH]n3)nnc2s1 ?
Papain counter: 5%

How did C=CCCC#N do in these assays?
Cruzain inh Det: 0%; Cruzain inh noDet: -14%

Results for COc1ccc(-c2cc(C(=O)N/N=C/c3sccc3C)c3ccccc3n2)c(OC)c1 ?
Cruzain inh Det: -11%; Cruzain inh noDet: inconclusive

Results for CCOC(=O)c1cc(-c2ccc(F)cc2)n(CCC(=O)NC2CCC(C)CC2)c1C (stereo unspecified) ?
Cruzain inh Det: -3%; Cruzain inh noDet: 5%

How did COc1ccc(-c2ccc(-c3nnc(-c4cc(OC)ccc4OC)o3)cc2)cc1 do in these assays?
Cruzain inh Det: inconclusive; Cruzain inh noDet: 25µM*; Papain counter: 11µM*

Screening data as filed in PubChem.
